From PubChem
Arbovirus anti – blocks arbovirus infection; hit rate 0.37% among 200,000; inhibition, % at 10 µM; arbovirus infection cell-based antiviral screen; in the data active = inhibition above about 30%
CHOP inh – inhibitors of CHOP induction in ER stress response; inhibition, % at 10 µM; hit rate 3.8% among 220,000; CHO-K1 CHOP-promoter luciferase, tunicamycin-induced, 15-18 h; AID 2732;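 active = compounds that reduced the stress-induced luciferase reporter signal by more than about 70% of percent inhibition, limit read from the data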;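 also: 0% = tunicamycin plus vehicle and 100% = wells without tunicamycin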
Lmaj promast – reduces viability of Leishmania major promastigotes. resazurin fluorescence viability. inhibition, % at 10 µM. hit rate 9% among 200,000. AID 1063; in the data active = inhibition above about 50%;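 also: promastigotes grown with compound for 44 hours at 28 °C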
WT yeast gro inh – growth inhibition of WT yeast, mitochondrial fusion screen | mitochondrial fusion phenotypic screen, WT strain | inhibition, % at 10 µM | hit rate 2.1% among 190,000; in the data active = inhibition above about 58%; tested in S. cerevisiae
The depositor's hits bear a star; · = no result given. Only some compounds are listed: those with a hit (about 12% of all), similar ones and a draw of the others.

SMILES	Arbovirus anti	CHOP inh	Lmaj promast	WT yeast gro inh
O=C(O)CN(c1ccc2c(c1)OCCO2)S(=O)(=O)c1ccccc1	0	-4	-3	-18
Cc1cc(C)c(C)c(S(=O)(=O)N2CCN(CC(=O)NC(=O)NCc3ccccc3)CC2)c1C	-3	56	3	7
CO/N=C\CC(=O)Nc1ccc(Oc2ccccc2)cc1	-7	15	5	-6
CNCC(O)Cn1c2c(c3ccccc31)CCCC2 (centres undefined)	8	24	1	-1
CC(C)(C)c1ccc(OC(=O)c2ccc3nsnc3c2)cc1	11	26	-2	73*
CC(C)N1CCN(Cc2ccc3c(c2)Cc2ccccc2-3)CC1CCO (centres undefined)	-36	-6	85*	10
Cc1ccc(C)c(/C=C/C(=O)c2ccccc(=O)c2O)c1	-36	93*	99*	9
C/C(=N\Nc1nc2ccc(Cl)cc2o1)c1ccccc1	·	-22	·	·
CC(NC(=O)C1CCN(S(=O)(=O)c2cnc[nH]2)CC1)c1ccccc1 (centres undefined)	5	22	-3	-8
C/C(=N\NC(=S)NCc1ccccc1)c1ccccc1	0	44	-7	62*
CCCN1C(=O)/C(=C/c2nc3ccccc3c(=O)[nH]2)c2ccccc21	9	-58	100*	8
CCN(CC)S(=O)(=O)c1cccc(C(=O)Nc2cc(C)nn2-c2ccccc2)c1	7	7	-1	17
COc1cc(OC)cc(C(=O)NCc2nc(-c3ccccc3)no2)c1	3	15	68*	-2
C#CCN1C(=O)S/C(=C/C=C/c2ccc(N(C)C)cc2)C1=O	-13	35	88*	19
CC1CCN(CCC(=O)N/N=C/c2ccc([N+](=O)[O-])cc2)CC1	2	20	81*	-1
CN(Cc1ccccc1)C(=O)[C@H]1CCC(=O)N1Cc1ccco1	5	5	-4	1
O=[N+]([O-])c1ccc(/C=N/Nc2nc(N3CCCCC3)nc(N3CCCCC3)n2)o1	-17	55	100*	70*
CCN(CC)S(=O)(=O)c1cccc(-c2cn3cc(C)ccc3n2)c1	-20	15	85*	25
Cc1ccccc1OCCNC(=S)Nc1ccccc1	4	4	8	7
Cn1c(NCc2ccccc2)nc2c1c(=O)n(Cc1ccccc1)c(=O)n2C	2	40	1	11
COc1ccc(N2CCN(C(=O)CC34CC5CC(CC(C5)C3)C4)CC2)c([N+](=O)[O-])c1	-5	43	30	66*
O=C(C[n+]1ccn(CCCNP2(=O)C=C(c3ccccc3)OC(c3ccccc3)=C2)c1)c1cccs1	-1	10	-2	4
CC(C)OC(=O)C(C(=O)C(F)(F)F)c1cc(NS(=O)(=O)c2ccc3ccccc3c2)c2ccccc2c1O (centres undefined)	-16	92*	16	62*
COC(=O)NC1(C(F)(F)F)C(=O)Nc2c1c(=O)n(C)c(=O)n2C (centres undefined)	-1	8	-8	2
CC1CCCN(CCCOc2ccc(Cl)cc2Br)C1 (centres undefined)	-10	47	98*	30
SMILES	Arbovirus anti	CHOP inh	Lmaj promast	WT yeast gro inh
COc1ccc(/C=N/n2c(N)c(S(=O)(=O)c3cccs3)c3nc4ccccc4nc32)cc1OC	-8	24	62*	2
Oc1c(CN2CCN(c3ccccc3)CC2)cc(Br)c2cccnc12	·	89*	·	·
Fc1cccc(F)c1-n1c(CN2CCOCC2)csc1=S	5	-10	-6	-35
CC(=O)Nc1ccc(NC(=O)c2ccc(NS(=O)(=O)c3cc(C(C)(C)C)cc(C)c3C)cc2)cc1	-2	76*	52*	7
CC(=O)c1cccc(NC(=O)/C(=C\c2cccnc2)NC(=O)c2ccco2)c1	7	13	-4	16
Cc1ccc(/C=N/N2CCN(c3ccncc3S(=O)(=O)N3CCCCC3)CC2)cc1	-3	62	67*	6
Cc1ccc(C2CC(c3ccccc3)=NN2C(=O)CSc2nnc(-c3ccncc3)n2C)o1 (centres undefined)	0	-3	2	10
O=C(Nc1ccccc1C(F)(F)F)c1ncn[nH]1	·	5	·	·
CCOc1ccc(C(O)C(CN2CCOCC2)c2ccccc2)cc1 (centres undefined)	2	9	84*	15
Cc1cccc(OCCCN2CCCCCC2)c1	-1	-12	98*	-10
Cc1ccc2c(Cl)cc(Cl)c(OCC(=O)Nc3cccc(S(N)(=O)=O)c3)c2n1	1	46	71*	10
O=C(Nc1ccc(Oc2ccccc2)cc1)c1cnc2n(c1=O)CCS2	13	60	-11	17
CC(=O)NCC(=O)OCc1ccc([N+](=O)[O-])cc1	-3	22	-4	-11
CCCn1ncc(/C=N/O)c1C	·	18	·	·
Cc1cc(C)nc(SCc2ccc(C(=O)N/N=C/c3ccc(C(=O)O)cc3)cc2)n1	2	8	-3	-13
